Measurements as given in paper PMC11995724, “Antibiotic target discovery by integrated phenotypic and activity-based profiling of electrophilic fragments” (Cell chemical biology, 2025).
In all, about 3,200 compounds went through this assay and about 110 (3.4%) showed an effect of 50% or more. This excerpt belongs to a sample that is enriched for strong results.

Each compound was assayed on T1, V. cholerae SAD30. Conditions: relative growth, OD600, LB; 25 µM; inhibitor.
T1 construct: SAD30
Parameters: species or system S. aureus MSSA476 (TSB) or V. cholerae SAD30 (LB); 384-well bacterial growth screen at 25 uM, OD600 relative to DMSO control

Question: Which “% of control remaining” value does the source give for `CC(Cl)C(=O)NCCc1nc2cc(F)ccc2s1` (stereo not shown) [7-P11, 2-chloro-N-[2-(5-fluoro-1,3-benzothiazol-2-yl)ethyl]propanamide] here?
Answer: The value was 81.4142%.

Question: With `C=CC(=O)NCCCc1conc1C` [2-N13, N-[3-(3-methyl-1,2-oxazol-4-yl)propyl]prop-2-enamide] as the compound, how does the “% of control remaining” value read?
Answer: The value was 87.88%.

Question: How did the “% of control remaining” value turn out when `CC(Cl)C(=O)Nc1ccc(F)c(Cl)c1` (stereo not drawn) [4-A04, 2-chloro-N-(3-chloro-4-fluorophenyl)propanamide] was run?
Answer: The value was 99.7196%.

Question: Which “% of control remaining” value does the source give for `O=C(CCl)c1ccc(F)c(F)c1` [10-L13, 2-chloro-1-(3,4-difluorophenyl)ethan-1-one] here?
Answer: The value was 4.208%.

Question: Which “% of control remaining” value does the source give for `CC(=O)NCCc1ccc(C(=O)CCl)cc1` [10-N03, N-{2-[4-(2-chloroacetyl)phenyl]ethyl}acetamide] here?
Answer: The value was 115.8%.

Question: `Cn1nc(C(F)(F)F)cc1CN(C(=O)CCl)C1CCCC1` [5-C16, 2-chloro-N-cyclopentyl-N-{[1-methyl-3-(trifluoromethyl)-1H-pyrazol-5-yl]methyl}acetamide] was tested. Which “% of control remaining” value did it give?
Answer: Its value is 89.1037%.

Question: How did the “% of control remaining” value turn out when `O=C(CCl)NCCc1c(F)cccc1F` [5-F20, 2-chloro-N-[2-(2,6-difluorophenyl)ethyl]acetamide] was run?
Answer: The value was 99.5272%.

Question: With `C=CC(=O)N1CCC(C(=O)N2CCN(c3ccnc(C)n3)CC2)CC1` [2-L06, 1-{4-[4-(2-methylpyrimidin-4-yl)piperazine-1-carbonyl]piperidin-1-yl}prop-2-en-1-one] as the compound, how does the “% of control remaining” value read?
Answer: Its value is 88.9607%.

Question: With `CC(Cl)C(=O)N1CCN(CCOc2ccc3c(c2)CCC3)CC1` (stereo not shown) [6-H17, 2-chloro-1-{4-[2-(2,3-dihydro-1H-inden-5-yloxy)ethyl]piperazin-1-yl}propan-1-one] as the compound, how does the “% of control remaining” value read?
Answer: The value was 64.6128%.

Question: `Cc1ccc(SCCNC(=O)CCl)cc1` [4-K21, 2-chloro-N-{2-[(4-methylphenyl)sulfanyl]ethyl}acetamide] was tested. Which “% of control remaining” value did it give?
Answer: The value was 111.279%.

Question: With `COc1cc(C=C(C#N)C(=O)Nc2cccc(C)c2)c2c(c1)CC(C)O2` (stereo not shown) [8-N22, 2-cyano-3-(5-methoxy-2-methyl-2,3-dihydro-1-benzofuran-7-yl)-N-(3-methylphenyl)prop-2-enamide] as the compound, how does the “% of control remaining” value read?
Answer: The value was 77.7022%.

Question: With `CC(C)CC(=O)Nc1ccc(C(=O)CCl)cc1` [10-N06, N-[4-(2-chloroacetyl)phenyl]-3-methylbutanamide] as the compound, how does the “% of control remaining” value read?
Answer: The value was 76.8362%.

Question: `CN1C=C(C(F)(F)F)C=CC1=C(C#N)C(=O)Nc1ccccc1F` [8-H20, 2-cyano-N-(2-fluorophenyl)-2-[1-methyl-5-(trifluoromethyl)-1,2-dihydropyridin-2-ylidene]acetamide] was tested. Which “% of control remaining” value did it give?
Answer: The value was 66.9613%.

Question: With `C=CC(=O)NCc1ccc(S(=O)(=O)NC2CC2)cc1` [2-P19, N-{[4-(cyclopropylsulfamoyl)phenyl]methyl}prop-2-enamide] as the compound, how does the “% of control remaining” value read?
Answer: Its value is 96.8349%.

Question: For `O=C(CCl)Cc1cccc(Cl)c1` [10-E17, 1-chloro-3-(3-chlorophenyl)propan-2-one], which “% of control remaining” value is on record?
Answer: Its value is 7.481%.

Question: Which “% of control remaining” value does the source give for `CCn1ncc(C(=O)CCl)n1` [10-E13, 2-chloro-1-(2-ethyl-2H-1,2,3-triazol-4-yl)ethan-1-one] here?
Answer: The value was 0%.

Question: `Cc1noc(C)c1C(=O)CCl` [10-K13, 2-chloro-1-(3,5-dimethyl-1,2-oxazol-4-yl)ethan-1-one] was tested. Which “% of control remaining” value did it give?
Answer: Its value is 23.0664%.

Question: How did the “% of control remaining” value turn out when `O=C(CCl)NCc1ccc(OC(F)(F)F)cc1` [6-G08, 2-chloro-N-{[4-(trifluoromethoxy)phenyl]methyl}acetamide] was run?
Answer: The value was 91.3072%.

Question: Which “% of control remaining” value does the source give for `Cc1cc(C(=O)CCl)c(C)n1CC(N)=O` [10-O16, 2-[3-(2-chloroacetyl)-2,5-dimethyl-1H-pyrrol-1-yl]acetamide] here?
Answer: The value was 94.6035%.

Question: With `N#CC(=Cc1cccc(-c2ccncc2)c1)C(=O)NCc1ccco1` [9-B06, 2-cyano-N-[(furan-2-yl)methyl]-3-[3-(pyridin-4-yl)phenyl]prop-2-enamide] as the compound, how does the “% of control remaining” value read?
Answer: Its value is 87.4915%.

Question: Which “% of control remaining” value does the source give for `C=CC(=O)N1CCC[C@H]1C(=O)Nc1cccc(C)n1` [1-B10, (2S)-N-(6-methylpyridin-2-yl)-1-(prop-2-enoyl)pyrrolidine-2-carboxamide] here?
Answer: Its value is 90.0393%.

Question: With `NC(=O)COc1ccc(C(=O)CCl)cc1` [10-M07, 2-[4-(2-chloroacetyl)phenoxy]acetamide] as the compound, how does the “% of control remaining” value read?
Answer: Its value is 49.25%.

Question: Which “% of control remaining” value does the source give for `Cc1n[nH]c(C)c1C=C(C#N)C(=O)Nc1ccc(SC(F)F)cc1` [8-E08, 2-cyano-N-{4-[(difluoromethyl)sulfanyl]phenyl}-3-(3,5-dimethyl-1H-pyrazol-4-yl)prop-2-enamide] here?
Answer: The value was 75.2549%.

Question: `CS(=O)(=O)c1ccc(C(=O)CCl)cc1` [10-I13, 2-chloro-1-(4-methanesulfonylphenyl)ethan-1-one] was tested. Which “% of control remaining” value did it give?
Answer: The value was 0%.

Question: How did the “% of control remaining” value turn out when `Cc1ccccc1N1C(=O)C=CC1=O` [10-J13, 1-(2-methylphenyl)-2,5-dihydro-1H-pyrrole-2,5-dione] was run?
Answer: The value was 23.0664%.

Question: How did the “% of control remaining” value turn out when `O=C1C=CC(=O)N1CCc1ccccc1F` [10-G03, 1-[2-(2-fluorophenyl)ethyl]-2,5-dihydro-1H-pyrrole-2,5-dione] was run?
Answer: The value was 22.2872%.

Question: Which “% of control remaining” value does the source give for `O=C(CCl)Cc1ccc(F)cc1F` [10-G17, 1-chloro-3-(2,4-difluorophenyl)propan-2-one] here?
Answer: Its value is 31.4826%.

Question: `CCn1nc(C)c(C(=O)CCl)n1` [10-P08, 2-chloro-1-(2-ethyl-5-methyl-2H-1,2,3-triazol-4-yl)ethan-1-one] was tested. Which “% of control remaining” value did it give?
Answer: The value was 40.2104%.

Question: With `C=CC(=O)N1CCOCC1c1noc(C)n1` (stereo not shown) [3-O11, 1-[3-(5-methyl-1,2,4-oxadiazol-3-yl)morpholin-4-yl]prop-2-en-1-one] as the compound, how does the “% of control remaining” value read?
Answer: The value was 103.029%.

Question: With `CC(Cl)C(=O)Nc1ccc(F)c(F)c1F` (stereo not shown) [4-O08, 2-chloro-N-(2,3,4-trifluorophenyl)propanamide] as the compound, how does the “% of control remaining” value read?
Answer: Its value is 95.579%.

Question: How did the “% of control remaining” value turn out when `CCOC=C(C#N)C(=O)N1CCN(S(=O)(=O)c2cc[nH]n2)CC1` [9-D06, 3-ethoxy-2-[4-(1H-pyrazole-3-sulfonyl)piperazine-1-carbonyl]prop-2-enenitrile] was run?
Answer: Its value is 86.1319%.

Question: For `CC(Cl)C(=O)Nc1c(C(C)C)cccc1C(C)C` (stereo not drawn) [4-B15, N-[2,6-bis(propan-2-yl)phenyl]-2-chloropropanamide], which “% of control remaining” value is on record?
Answer: Its value is 91.4384%.

Question: Which “% of control remaining” value does the source give for `C=CC(=O)N1CCC(C(=O)N(C)Cc2ccon2)CC1` [2-I14, N-methyl-N-[(1,2-oxazol-3-yl)methyl]-1-(prop-2-enoyl)piperidine-4-carboxamide] here?
Answer: The value was 86.7992%.

Question: For `COc1ccccc1N1C(=O)C=CC1=O` [10-O10, 1-(2-methoxyphenyl)-2,5-dihydro-1H-pyrrole-2,5-dione], which “% of control remaining” value is on record?
Answer: The value was 26.0277%.

Question: How did the “% of control remaining” value turn out when `O=C(CCl)NC1CC(=O)N(c2cccc(C(F)(F)F)c2)C1` (stereo not drawn) [5-E09, 2-chloro-N-{5-oxo-1-[3-(trifluoromethyl)phenyl]pyrrolidin-3-yl}acetamide] was run?
Answer: Its value is 100.2%.

Question: Which “% of control remaining” value does the source give for `NC(=O)Nc1ccc(C(=O)CCl)cc1` [10-J07, [4-(2-chloroacetyl)phenyl]urea] here?
Answer: The value was 65.4588%.

Question: Which “% of control remaining” value does the source give for `COc1ccc(Cl)cc1CNC(=O)CCl` [6-A16, 2-chloro-N-[(5-chloro-2-methoxyphenyl)methyl]acetamide] here?
Answer: Its value is 95.2507%.

Question: Which “% of control remaining” value does the source give for `Cc1cc(C(=O)CCl)co1` [10-A13, 2-chloro-1-(5-methylfuran-3-yl)ethan-1-one] here?
Answer: The value was 114.397%.

Question: For `CSc1ccccc1NC(=O)C(C)Cl` (stereo not shown) [4-M12, 2-chloro-N-[2-(methylsulfanyl)phenyl]propanamide], which “% of control remaining” value is on record?
Answer: Its value is 94.8889%.

Question: `O=C(CCl)N1C[C@@H]2C[C@H]1CN2c1ccccc1` [5-E22, 2-chloro-1-[(1S,4S)-5-phenyl-2,5-diazabicyclo[2.2.1]heptan-2-yl]ethan-1-one] was tested. Which “% of control remaining” value did it give?
Answer: The value was 106.756%.

Question: `O=S(=O)(CC=C(Cl)Cl)N1CCSSCC1` [10-P19, 5-(3,3-dichloroprop-2-ene-1-sulfonyl)-1,2,5-dithiazepane] was tested. Which “% of control remaining” value did it give?
Answer: The value was 92.5774%.

Question: With `O=C(CCl)c1ccc(F)cc1F` [10-I18, 2-chloro-1-(2,4-difluorophenyl)ethan-1-one] as the compound, how does the “% of control remaining” value read?
Answer: The value was 22.7547%.

Question: For `C=CC(=O)NCCc1ccn(-c2ccc(F)cc2)n1` [2-P03, N-{2-[1-(4-fluorophenyl)-1H-pyrazol-3-yl]ethyl}prop-2-enamide], which “% of control remaining” value is on record?
Answer: The value was 113.818%.

Question: With `COc1cc2c(cc1NC(=O)C(C)Cl)oc1ccccc12` (stereo not drawn) [6-G09, 2-chloro-N-{4-methoxy-8-oxatricyclo[7.4.0.0,2,7]trideca-1(9),2(7),3,5,10,12-hexaen-5-yl}propanamide] as the compound, how does the “% of control remaining” value read?
Answer: The value was 55.9674%.

Question: Which “% of control remaining” value does the source give for `C=CC(=O)Nc1cc(NC(=O)C2(OC)CCOC2)ccc1F` (stereo not drawn) [3-D05, N-[4-fluoro-3-(prop-2-enamido)phenyl]-3-methoxyoxolane-3-carboxamide] here?
Answer: The value was 99.5001%.

Question: `C=CC(=O)N1CCC(C(=O)NCc2ccoc2C)CC1` [1-E14, N-[(2-methylfuran-3-yl)methyl]-1-(prop-2-enoyl)piperidine-4-carboxamide] was tested. Which “% of control remaining” value did it give?
Answer: Its value is 89.0882%.

Question: With `C=CC(=O)NCCn1cc(Cl)c(C(F)(F)F)n1` [2-F03, N-{2-[4-chloro-3-(trifluoromethyl)-1H-pyrazol-1-yl]ethyl}prop-2-enamide] as the compound, how does the “% of control remaining” value read?
Answer: Its value is 108.106%.

Question: `COc1ccc(C(=O)CCl)cc1Cl` [10-D10, 2-chloro-1-(3-chloro-4-methoxyphenyl)ethan-1-one] was tested. Which “% of control remaining” value did it give?
Answer: The value was 0.9351%.

Question: Which “% of control remaining” value does the source give for `CC(Cl)C(=O)N1CCc2ncccc2C1` (stereo not drawn) [7-I19, 2-chloro-1-(5,6,7,8-tetrahydro-1,6-naphthyridin-6-yl)propan-1-one] here?
Answer: Its value is 77.5814%.

Question: Which “% of control remaining” value does the source give for `N#Cc1cc([N+](=O)[O-])ccc1NC(=O)CCl` [4-O09, 2-chloro-N-(2-cyano-4-nitrophenyl)acetamide] here?
Answer: The value was 91.611%.

Question: Which “% of control remaining” value does the source give for `CC(Cl)C(=O)Nc1ccc(S(=O)(=O)N2CCCCC2)cc1` (stereo not drawn) [4-A12, 2-chloro-N-[4-(piperidine-1-sulfonyl)phenyl]propanamide] here?
Answer: Its value is 95.234%.

Question: Which “% of control remaining” value does the source give for `Cc1cc(C)cc(-n2c(C)cc(C(=O)CCl)c2C)c1` [10-E04, 2-chloro-1-[1-(3,5-dimethylphenyl)-2,5-dimethyl-1H-pyrrol-3-yl]ethan-1-one] here?
Answer: Its value is 92.1099%.
